Results on 28 molecules are retold here after PubChem BioAssay (Tox21).

Several values for one entry are separate records, joined by “and”; a condition that tells them apart may be missing. Equal entries are not always repeated. A number with no mark means an inactive call. Inconclusive results are not listed. Activity calls are given as the source filed them. Unless noted, calls follow the shape of the dose curve; as a rule, active = well fitted curve in the direction sought with a large enough effect in the repeat runs; inconclusive = weak or mixed curves; inactive = no such curve, though single readings can be large; an effect the other way counts as inactive or inconclusive.

Assay [1] can be described thus: Human pregnane X receptor (PXR) small molecule agonists, qHTS cell viability counter screen (AID 1346977). Also: nearly all actives have a fitted effect of over 50% in size. Also: potency is read from the fitted curve at half-maximal effect. The gist of the method: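 In each well, the PXR reporter HepG2 line was checked for viability: CellTiter-Fluor reagent added 23hr post-dosing, fluorescence read after 1hr incubation at 37C.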
(qHTS replaces the single test concentration by a dilution series.)

Assay [2] is described as follows: Caspase-3/7 induction in HepG2 cells by small molecules, qHTS assay (AID 1346978). Also: nearly all actives have a fitted effect of over 15% in size. An outline of the steps: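 Caspase-3/7 induction was measured by Caspase-Glo 3/7 luminescence (30 min, room temperature) after a 17 hr compound exposure of wild-type HepG2 cells seeded at 2,000 per well and pre-incubated 5 hr.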
A short description of assay [3]: Caspase-3/7 induction in CHO-K1 cells by small molecules, qHTS cell viability counter screen (AID 1346979). Also: nearly all actives have a fitted effect of over 35% in size. Also: potency is read from the fitted curve at half-maximal effect. The gist of the method: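 Following a 5hr settling period, CHO-K1 cells at 1,500 per well received DMSO-dissolved compounds. Cell viability was quantified 16hr later by CellTiter-Fluor fluorescence, measured after 1hr with reagent at 37C.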
Assay [4] is described as follows: Caspase-3/7 induction in CHO-K1 cells by small molecules, qHTS assay (AID 1346980). Also: nearly all actives have a fitted effect of over 15% in size. The gist of the method: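 Luminescent Caspase-Glo 3/7 read (30min, room temperature) quantified apoptosis induction. Cells were wild-type CHO-K1, treated with compound for 17hr at 37 C and 5% CO2.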
Assay [5] can be described thus: Caspase-3/7 induction in HepG2 cells by small molecules, qHTS cell viability counter screen (AID 1346981). Also: nearly all actives have a fitted effect of over 30% in size. Also: potency is read from the fitted curve at half-maximal effect. The gist of the method: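 In this quantitative HTS counter screen, compounds delivered in DMSO were left on unmodified HepG2 cells for 16 hr at 37 C. Viability was then determined fluorometrically with CellTiter-Fluor, in parallel with caspase-3/7 induction in the same wells.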

The target of assay [6] is Nuclear receptor subfamily 1 group I member 2 (Homo sapiens) (UniProt O75469). Briefly: Human pregnane X receptor (PXR) small molecule agonists, qHTS assay (AID 1346982). Also: nearly all actives have a fitted effect of over 35% in size. Also: potency is read from the fitted curve at half-maximal effect. An outline of the steps: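 Reporter HepG2 cells expressing PXR-Luc are cultured in charcoal-stripped FBS (5%), treated with compounds for 24 hr at 37 C, and assayed by ONE-Glo luminescence after 30 min at room temperature.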
Nuclear receptor subfamily 1 group I member 2 (Homo sapiens), sequence (O75469 whole entry, looked up): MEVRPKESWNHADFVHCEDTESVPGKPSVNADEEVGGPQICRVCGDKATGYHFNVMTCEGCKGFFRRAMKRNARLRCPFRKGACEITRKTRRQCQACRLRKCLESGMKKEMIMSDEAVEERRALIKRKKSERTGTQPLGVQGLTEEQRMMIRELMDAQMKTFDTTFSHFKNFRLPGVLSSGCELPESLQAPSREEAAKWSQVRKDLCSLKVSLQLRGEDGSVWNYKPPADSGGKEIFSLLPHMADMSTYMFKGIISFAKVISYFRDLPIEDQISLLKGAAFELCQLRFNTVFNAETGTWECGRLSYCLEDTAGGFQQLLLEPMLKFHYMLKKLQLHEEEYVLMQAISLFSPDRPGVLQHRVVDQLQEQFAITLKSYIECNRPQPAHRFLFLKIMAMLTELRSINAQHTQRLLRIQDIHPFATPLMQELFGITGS

The target of assay [7] is Acetylcholinesterase (Homo sapiens) (UniProt P22303). Briefly: Acetylcholinesterase (AChE) small molecule antagonists: colormetric cell-based qHTS assay (AID 1347395; calls by dose curve; also: nearly all actives have a fitted effect of over 30% in size; also: potency is read from the fitted curve at half-maximal effect). The gist of the method:
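After overnight attachment at 37 C, SH-SY5Y cells get 30 min compound exposure; detection cocktail (acetylthiocholine, DTNB) then incubates 90 min at 37 C, and absorbance reflects AChE-generated thiocholine.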

The target of assay [8] is Nuclear receptor subfamily 1 group I member 2 (Rattus norvegicus) (UniProt Q9R1A7). Briefly: Rat pregnane X receptor (rPXR) activation by small molecules, qHTS assay (AID 1346983). Also: nearly all actives have a fitted effect of over 20% in size. Particulars: rPXR luciferase reporter cells, One-Glo luminescence, 24 h; max activation: stronger effect = higher value. The gist of the method: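 Luminescent readout (One-Glo luciferase, 30 min room temperature) followed 24 hr compound treatment at 37 C of rPXR cells plated 2,000 per well and preincubated 5hr; qHTS format with compounds delivered in DMSO.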
Nuclear receptor subfamily 1 group I member 2 (Rattus norvegicus), sequence (Q9R1A7 whole entry, looked up): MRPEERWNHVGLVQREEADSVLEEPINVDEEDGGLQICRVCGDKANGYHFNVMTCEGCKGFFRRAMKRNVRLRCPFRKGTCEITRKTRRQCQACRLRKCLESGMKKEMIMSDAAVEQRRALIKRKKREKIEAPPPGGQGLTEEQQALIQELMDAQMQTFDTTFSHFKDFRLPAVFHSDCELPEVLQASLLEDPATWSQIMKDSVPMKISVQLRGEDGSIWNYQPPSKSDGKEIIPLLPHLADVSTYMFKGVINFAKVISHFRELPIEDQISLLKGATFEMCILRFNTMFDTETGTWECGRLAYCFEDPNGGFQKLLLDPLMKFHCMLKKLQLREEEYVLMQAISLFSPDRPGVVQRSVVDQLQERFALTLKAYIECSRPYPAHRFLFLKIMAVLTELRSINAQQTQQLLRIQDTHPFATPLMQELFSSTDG

Assay [9] has as its target Nuclear receptor subfamily 1 group I member 2 (Homo sapiens) (UniProt O75469). Briefly: CYP3A4 induction through human pregnane X receptor (PXR) by small molecules, qHTS assay (AID 1346984). Also: nearly all actives have a fitted effect of over 40% in size. An outline of the steps: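 Induction measured in HepG2-based DPX-2 cells co-expressing human PXR and a CYP3A4 promoter-driven luciferase. After a 24-hour compound exposure, cells received CYP3A4 luciferin substrate at 3uM final for 3 hours, and light output was then recorded.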

Assay [10] shares this target. Briefly: Human pregnane X receptor (PXR) activation by small molecules, qHTS assay (AID 1346985). Also: nearly all actives have a fitted effect of over 40% in size. The gist of the method:
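DPX-2 cells (HepG2 co-transfected with a PXR response element and a CYP3A4-promoter luciferase construct) were seeded at 2,000 per well, rested 5 hr at 37C, then exposed to DMSO-dissolved compounds for 24 hr. Activation was read as luciferase luminescence.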
% is scaled to controls: 0 for no effect and ±100 for the full control effect.

Acetylcholinesterase (Homo sapiens), sequence (P22303 whole entry, looked up): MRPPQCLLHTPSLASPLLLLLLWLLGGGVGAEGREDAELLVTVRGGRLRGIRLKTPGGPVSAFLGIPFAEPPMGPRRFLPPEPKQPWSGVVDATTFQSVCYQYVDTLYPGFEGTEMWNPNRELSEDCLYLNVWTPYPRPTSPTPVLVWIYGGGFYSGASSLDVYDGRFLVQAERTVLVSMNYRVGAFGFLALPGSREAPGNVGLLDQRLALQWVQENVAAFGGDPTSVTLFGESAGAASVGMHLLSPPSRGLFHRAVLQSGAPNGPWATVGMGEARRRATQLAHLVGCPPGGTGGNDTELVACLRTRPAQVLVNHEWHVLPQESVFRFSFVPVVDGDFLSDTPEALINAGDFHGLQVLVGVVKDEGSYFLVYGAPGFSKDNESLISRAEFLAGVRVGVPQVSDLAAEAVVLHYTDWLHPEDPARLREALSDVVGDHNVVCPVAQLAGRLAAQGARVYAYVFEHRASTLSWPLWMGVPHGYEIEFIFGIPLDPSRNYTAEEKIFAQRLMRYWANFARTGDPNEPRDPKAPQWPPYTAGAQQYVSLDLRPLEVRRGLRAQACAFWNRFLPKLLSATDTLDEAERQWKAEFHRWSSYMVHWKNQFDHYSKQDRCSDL

On to `N#Cc1ccccc1N`, for which the Potency result in [1], in assay [2], in assay [3], in [4], in [5] and in assay [6] was “inactive” in each case. Besides, the Potency result in assay [7] is “inactive”.
`N#C/C=C/C#N`: the Potency entry in assay [1], in [2], in assay [4], in assay [5] and in assay [7] was “inactive” throughout. For the same molecule, the Potency in assay [3] is 50.8 µM (active); in [6], 64 µM (active).
On to `C[C@@H]1CC[C@@]2(OC1)O[C@H]1[C@@H](O)[C@H]3[C@@H]4CC[C@H]5C[C@@H](O[C@@H]6O[C@H](CO)[C@H](O[C@@H]7O[C@H](CO)[C@@H](O)[C@H](O[C@@H]8OC[C@@H](O)[C@H](O)[C@H]8O)[C@H]7O[C@@H]7O[C@H](CO)[C@@H](O)[C@H](O[C@@H]8O[C@H](CO)[C@@H](O)[C@H](O)[C@H]8O)[C@H]7O)[C@H](O)[C@H]6O)[C@H](O)C[C@]5(C)[C@H]4CC[C@]3(C)[C@H]1[C@@H]2C`, for which the Potency was 10.3 µM (active) in [1], 4.59 µM (active) in assay [3] and 36.5 µM (active) in [5]. Further, the Potency entry in assay [2], in assay [4], in assay [6] and in [7] was “inactive” throughout.
`CC(C)OS(C)(=O)=O`: the Potency entry in [1], in [2], in [3], in [4], in assay [5] and in assay [6] was “inactive” in each case. Also, the Potency result in assay [7] was “inactive”.
On to `O=C1C=CC(=O)c2ccccc21`, for which the results for the Potency in assay [1], in assay [3] and in assay [5] were 48.6 µM (active), 5.45 µM (active) and 61.1 µM (active), respectively. For the same molecule, the Potency entry in [2], in assay [4], in assay [6] and in assay [7] was “inactive” throughout.
With `ClCc1ccc(Cl)cc1Cl`, the Potency entry in [1], in assay [2], in assay [3], in assay [4], in assay [5] and in [6] was “inactive” in each case. Further, the Potency entry in assay [7] was “inactive”.
With `O=c1ssc(Cl)c1Cl`, the Potency result in [1], in assay [2], in [4], in [5] and in assay [7] was “inactive” in each case. For the same molecule, the Potency in assay [3] and in assay [6] was 27.3 µM (active) each time.
`C[C@]12CC[C@H]3[C@@H](CCC4=CC(=O)CC[C@@]43C)[C@@H]1CC[C@@H]2O`: the Potency entry in assay [1], in [2], in [3], in assay [4], in assay [5] and in assay [7] was “inactive” throughout. Moreover, in [6], the Potency was 27.1 µM (active).
Consider `Fc1cccc(Cl)c1CCl`, for which the Potency entry in assay [1], in assay [2], in [3], in assay [4], in assay [5] and in assay [6] was “inactive” each time. In assay [7], the Potency result was “inactive”.
For the molecule `N#CCCO`, the Potency result in assay [1], in [2], in assay [3], in assay [4], in assay [5] and in assay [6] was “inactive” in each case. Besides, in assay [7], the Potency entry is “inactive”.
With `Cn1[nH]nnc1=S`, the Potency entry in assay [1], in [2], in assay [3], in assay [4], in assay [5] and in assay [6] was “inactive” each time. In assay [7], the Potency entry is “inactive”.
On to `CCCCCCCCCCCCCN1CC(C)OC(C)C1` (stereo not given), for which the Potency entry in [1], in [2], in assay [3], in assay [4], in [5] and in assay [6] was “inactive” throughout. Further, the Potency entry in assay [7] is “inactive”.
With `COc1ccc(OC)c(CC(C)N)c1` (stereo not given), the Potency result in [1], in assay [2], in assay [3], in assay [4], in assay [5] and in [6] was “inactive” in each case. Also, the Potency result in assay [7] was “inactive”.
Consider `COP(=O)(CCC(=O)NCO)OC`, for which the Potency entry in [1], in [2], in [3], in assay [4], in assay [5] and in assay [6] was “inactive” each time. The Potency result in assay [7] was “inactive”.
As for `O=C(Cl)c1ccc(Cl)cc1`, the Potency result in assay [1], in assay [2], in assay [3], in assay [4], in assay [5] and in assay [6] was “inactive” throughout. Also, the Potency entry in assay [7] was “inactive”.
As to `CCCCCCCCCCBr`, the Potency result in [1], in [2], in assay [3], in assay [4], in assay [5] and in assay [6] was “inactive” each time. Besides, the Potency result in assay [7] was “inactive”.
For `CCOC(=O)c1ccccc1S(=O)(=O)NC(=O)Nc1nc(Cl)cc(OC)n1`, the Potency entry in assay [1], in [2], in assay [3], in assay [4], in assay [5] and in [6] was “inactive” each time. Moreover, the Potency entry in [7] was “inactive”.
Take `N#CCCSCCC#N`: the Potency result in [1], in assay [2], in assay [3], in [4], in assay [5] and in assay [6] was “inactive” in each case. Moreover, the Potency entry in assay [7] is “inactive”.
As to `CCOC(=O)OC1=C(c2cc(C)ccc2C)C(=O)NC12CCC(OC)CC2` (stereo not given), the Potency entry in assay [1], in [2], in assay [3], in [4], in assay [5] and in assay [7] was “inactive” throughout.
For the molecule `CC(C)(COCC1CO1)COCC1CO1` (stereo not given), the Potency result in [1], in [2], in assay [3], in assay [4], in assay [5] and in assay [6] was “inactive” each time. The Potency result in assay [7] is “inactive”.
`COc1ccc(N)cc1N`: the Potency in [1] is 50.1 µM (active); in assay [3], 22.4 µM (active) and 29.4 µM (active); in [5], 56.2 µM (active); in assay [6] it was 11.2 µM (active) and 33 µM (active). Moreover, the Potency result in [2], in assay [4] and in [7] was “inactive” in each case.
On to `CCCCCCCCCCCCCCCC[N+](C)(C)C`, for which the Potency was 61.1 µM (active) in assay [1]; 26.3 µM (active) and 48.6 µM (active) and 29.8 µM (active) in assay [3]. Further, the Potency result in [2], in assay [4], in [6], in assay [9] and in assay [10] was “inactive” each time. Further, in assay [8], the max activation was -8.83%.
As to `O=c1c(C2CC(c3ccc(-c4ccc(Br)cc4)cc3)Cc3ccccc32)c(O)sc2ccccc12` (stereo not given), the Potency in assay [1], in [3] and in assay [6] was 18.8 µM (active) in each case. In addition, the Potency result in assay [2], in assay [4] and in assay [7] was “inactive” throughout.
As for `N#CC(Cl)Cl`, the Potency entry in assay [1], in [2], in [3], in [4], in assay [6] and in [7] was “inactive” throughout.
For the molecule `CC(C)Oc1cccc(NC(=O)c2ccccc2C(F)(F)F)c1`, the Potency entry in assay [1], in [2], in assay [4] and in assay [7] was “inactive” each time. Moreover, the Potency in assay [3] is 45.8 µM (active); in [6], 19.3 µM (active).
For `N#Cc1ccc(O)cc1`, the Potency result in assay [1], in [2], in assay [3], in [4], in assay [6] and in assay [7] was “inactive” in each case.
For the molecule `COP(N)(=S)OC`, the Potency entry in assay [1], in assay [2], in assay [3], in assay [4] and in assay [6] was “inactive” in each case. The Potency in assay [7] was 63.3 µM (active).
For `N#CNC#N`, the Potency result in assay [1], in assay [2], in [3], in assay [4], in [6] and in assay [7] was “inactive” each time.
